EP2 modulator: modulators of human EP2 prostaglandin E2 receptor; P43116; EP2-expressing cells, cAMP HTRF FRET, PGE2 co-stimulation; induction, % at 25 µM; 260,000 compounds, 0.83% hits; AID 940;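 active = compounds whose cAMP rise, as percent of the full-agonist control response, exceeds 60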;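 also: rat C6 glioma line stably carrying human EP2 under a CMV promoter; the protocol text gives 20 µM as final concentration; 100% = response of wells given 1 µM PGE2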
PGE2 EP2 inh: blocks the human prostaglandin E2 receptor EP2 | inhibition, % at 25 µM | 260,000 compounds, 0.52% hits | P43116 | C6 glioma cells expressing human EP2, cAMP TR-FRET; cells stimulated with saturating PGE2 | AID 1422;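 active = percent inhibition above 40 after rounding to a whole number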;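 also: rat C6 glioma host cells with rolipram phosphodiesterase inhibitor present; the protocol text gives 20 µM as final concentration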
CHT PAM: allosterically activates the human high affinity choline transporter | Q9GZV3 | CHT-expressing cells, membrane potential dye, choline EC20; active compounds read high; LV-AA mutant CHT in HEK293 cells | B-score at 10 µM | 310,000 compounds, 0.49% hits | AID 488977;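 active = initial fluorescence not abnormally high and integrated response B-score, plate-corrected, over 3 SD above library mean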
Target sequence (Q9GZV3 whole entry, looked up): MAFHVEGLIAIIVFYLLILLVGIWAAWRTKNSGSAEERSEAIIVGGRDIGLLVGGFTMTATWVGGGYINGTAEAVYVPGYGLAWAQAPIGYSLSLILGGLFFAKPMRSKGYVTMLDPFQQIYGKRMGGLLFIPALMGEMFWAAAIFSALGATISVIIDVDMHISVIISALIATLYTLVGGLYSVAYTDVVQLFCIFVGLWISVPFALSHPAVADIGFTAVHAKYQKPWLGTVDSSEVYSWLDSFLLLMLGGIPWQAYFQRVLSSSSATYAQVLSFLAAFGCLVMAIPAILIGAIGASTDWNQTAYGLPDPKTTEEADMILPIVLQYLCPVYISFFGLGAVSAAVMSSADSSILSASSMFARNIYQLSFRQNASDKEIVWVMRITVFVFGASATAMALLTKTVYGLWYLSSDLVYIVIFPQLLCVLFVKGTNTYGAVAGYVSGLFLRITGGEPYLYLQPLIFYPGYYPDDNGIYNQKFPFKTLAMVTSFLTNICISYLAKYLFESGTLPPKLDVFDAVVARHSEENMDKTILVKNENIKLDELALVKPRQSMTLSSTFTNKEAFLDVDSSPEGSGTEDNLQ
CHT inh: human CHT choline transport inhibition. CHT-expressing cells, membrane potential dye, choline response; active compounds read low. AID 488975. Q9GZV3. B-score at 10 µM. 310,000 compounds, 0.86% hits;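 active = B-score over 3 SD under the library average, and starting fluorescence ratio not unusually high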;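 also: choline stimulus applied at its EC90 after an EC20 pre-addition; B-score computed on integrated fluorescence ratio after choline addition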
CHT inh conf: human CHT inhibition, confirmatory screen. 2,400 compounds, 70% hits. shares compounds with CHT inh. CHT activity remaining % of control (active compounds read low), % at 10 µM. CHT-expressing cells, choline membrane potential dye; LV-to-AA substituted CHT, HEK293 cells;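 active = choline transporter activity left, mean of duplicates at 10 µM, below buffer-only control mean minus 3 SD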;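 also: depolarization triggered by choline at its EC90 following an EC20 pre-addition; 0% = hemicholinium-3 full block and 100% = buffer-only control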
HEK293 MPD ctr: counter-screen for CHT inhibitors: effect in parental HEK293 cells; shares compounds with CHT inh; membrane potential dye, choline response; active = decrease or increase beyond buffer ±3SD; membrane potential ratio readout (active if shifted either direction beyond buffer ±3SD; no single direction) at 10 µM; 2,400 compounds, 4% hits; AID 493222;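 also: parental cells lack the transporter so any hit is non-specific; ratio is peak minus trough fluorescence over baseline after EC90 choline challenge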
Starred values were filed as active, the others as inactive; i = inactive; · = not tested or not shown. Rows were chosen to be rich in hits. Some 2% of all compounds tested hit in one or more screens of this group.

SMILES	EP2 modulator	PGE2 EP2 inh	CHT PAM	CHT inh	CHT inh conf	HEK293 MPD ctr
CC1CCN(c2nc3c(c(=O)[nH]2)CCN(Cc2cnc(N(C)C)nc2)C3)CC1	-20	·	·	·	·	·
COCCn1c(SCC(=O)N2CCCc3ccccc32)nc2ccccc2c1=O	-7	8	i	-5.2*	i	i
CC1CCCCC1NC(=O)c1cccc(S(=O)(=O)N2CCN(C)CC2)c1 (stereo unspecified)	·	·	i	-12*	2.1%*	i
CN(C)c1ccc(-c2nc3cnccn3c2NCc2ccco2)cc1	-87	9	·	·	·	·
C=CCc1ccc(OCC(O)CN2CCC(Cc3ccccc3)CC2)c(OC)c1 (stereo unspecified)	-2	8	i	-7.2*	31%*	i
COc1ccc(CNn2c(-c3cccs3)nc3ccccc3c2=O)cc1OC	23	9	i	i	·	·
Cc1ccc(C)c(N(C)S(=O)(=O)c2cccc3nsnc23)c1	26	10	i	-5.2*	i	i
O=C(CSc1nnc2n(Cc3c(F)cccc3Cl)c3ccccc3n12)NC1CCCC1	-35	16	·	·	·	·
COc1ccc(-n2c(-c3ccccc3OC)n[nH]c2=S)cc1	9	8	·	·	·	·
CCN(CC)CC(=O)Nc1cc(N(C)C)nc2ccccc12	-13	9	i	i	·	·
O=C(CSc1nc2ccccc2c(=O)n1C1CC1)NCc1ccccc1	9	8	i	-5.1*	67%*	i
CCCCNC(=O)N1CCOCCOCCN(C(=O)NCCCC)CCOCCOCC1	15	4	i	i	·	·
Cc1cccc(NC(=S)NNC(=O)c2ccc(O)cc2O)c1C	14	2	i	i	·	·
Cn1c(CSCc2ccc(Cl)cc2Cl)n[nH]c1=S	-5	13	i	i	·	·
Cc1nn(-c2nnc(NCc3ccccc3)nn2)c(C)c1Br	-19	0	i	-5.3*	i	i
Nc1nonc1N/N=C\c1ccccc1	-8	7	i	i	·	·
COC(=O)/C=c1/nc2c([nH]c1=O)=NON2	18	15	·	·	·	·
O=[N+]([O-])c1c(Nc2ccccc2O)cc(Cl)c2nonc12	·	·	i	-8.5*	38%*	i
CCC(CC)c1nnc(NC(=O)c2ccc(C)c(C)c2)s1	-54	7	·	·	·	·
COC(=O)C1=CO[C@@H](O[C@@H]2O[C@H](CO)[C@@H](O)[C@H](O)[C@H]2O)[C@@H]2[C@@H](C)[C@@H](O)C[C@H]12	10	9	·	·	·	·
COc1ccccc1Nc1c2c(nc3ccccc13)CCC2	·	·	i	i	·	·
Cc1ccc2nc(-c3ccccc3)cc(C(=O)NCCCn3ccnc3)c2c1	-8	16	i	-11*	30%*	i
Oc1ccc(Oc2ncc(Cl)cc2Cl)cc1	28	4	i	-5.4*	59%*	i
COCCn1c(SCC(=O)Nc2ccccc2C(F)(F)F)nc2ccccc2c1=O	·	·	i	-5.3*	i	i
O=C(NNC(=S)NC(=O)c1sc2ccccc2c1Cl)c1ccc(Cl)cc1	-58	17	i	-7.3*	32%*	i
SMILES	EP2 modulator	PGE2 EP2 inh	CHT PAM	CHT inh	CHT inh conf	HEK293 MPD ctr
COCCN1Cc2cccc(C(=O)Nc3ccc(-c4nc5ccccc5[nH]4)cc3)c2C1=O	-12	8	i	-8.3*	i	i
Fc1ccccc1COc1ccc(Br)cc1CNCc1ccncc1	-27	16	i	-5.5*	70%*	i
O=C1C(=O)N(CCN2CCOCC2)C(c2cccnc2)/C1=C(/O)c1ccccc1 (stereo unspecified)	10	3	i	i	·	·
N#Cc1c(C(F)(F)F)cc(-c2cccc(Cl)c2)[nH]c1=O	-15	8	i	-5.2*	i	i
COc1ccc(-c2cc(-c3ccccc3O)[nH]n2)cc1OC	-59	12	i	i	·	·
CNC(=S)NNC(=O)c1sccc1OCc1ccc(Cl)cc1Cl	0	4	i	i	·	·
O=C(CC(c1ccccc1)c1ccccc1)Nc1ccncc1	11	4	i	-5.9*	56%*	i

Bioassay records: PubChem, several laboratories
